Only some compounds are listed: those with a hit (about 6.1% of all), similar ones and a draw of the others.
D3 ag: qHTS of D3 Dopamine Receptor Agonist: qHTS | D(3) dopamine receptor (Homo sapiens), P35462 | D3R DiscoveRx beta-arrestin cells, luminescence, 90 min | max activation, % | 0.58% of 410,000 active | AID 652048, 2013; in the data active means max activation above about 30%; further: 0% is about no effect
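Cells at 1500/well, incubated overnight, then treated with pinned compounds (dopamine as control) for 90 min at 37 degrees C. DiscoveRx reagent added for 30 - 60 minutes at room temperature; luminescence read.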
ERG Ets-DNA blk: qHTS for Small Molecule Inhibitors of the ERG Ets/DNA interaction. fluorescence polarization, His-ERG Ets domain / labelled DNA. Potency, µM (highest dose often 76.9 µM), inactives show top-dose FP activity, negative = inhibition, most hits filed as inhibitors. 0.028% of 370,000 active. AID 624246, 2012; active means well fitted inhibition curve with a large enough effect in the polarisation, with a control signal flat; the % refers to the polarisation;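 further: polarization taken with two DNA probes labelled with fluorescein and Texas red; potency means the concentration at half of the fitted maximal effect; % of control where 0% means no effect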
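His-tagged ERG Ets domain (1 uM in the protein solution; 300mM KCl, 50mM Tris-HCl, 1mM EDTA, 1mM DTT, pH 7.5) received compound, then a probe mix of 5 nM fluorescein-DNA and 100nM Texas-615-DNA. Fluorescence polarization was read for both dyes.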
D1 ag: Allosteric Agonists of the Human D1 Dopamine Receptor: qHTS; activation, % at 2 µM; 1% of 360,000 active; HEK293 T-REx D1 cells, calcium flux, agonist mode; D(1A) dopamine receptor (Homo sapiens), P21728; AID 504660, 2011; in the data active means activation above about 30%; further: 0% is about no effect
Target sequence (P21728 whole entry, looked up): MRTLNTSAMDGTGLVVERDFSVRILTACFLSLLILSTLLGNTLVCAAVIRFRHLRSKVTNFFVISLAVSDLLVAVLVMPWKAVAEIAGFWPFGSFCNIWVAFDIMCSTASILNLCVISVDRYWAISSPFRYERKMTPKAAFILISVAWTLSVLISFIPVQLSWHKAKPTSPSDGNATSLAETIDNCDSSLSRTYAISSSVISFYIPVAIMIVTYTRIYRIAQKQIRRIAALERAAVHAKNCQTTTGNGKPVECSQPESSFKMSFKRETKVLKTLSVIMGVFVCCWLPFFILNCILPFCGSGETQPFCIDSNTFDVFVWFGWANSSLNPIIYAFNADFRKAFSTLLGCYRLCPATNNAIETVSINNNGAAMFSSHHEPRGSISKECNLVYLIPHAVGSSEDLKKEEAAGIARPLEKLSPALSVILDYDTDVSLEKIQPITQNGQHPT
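Agonism was scored from calcium flux recorded over 180 s (1 read/s) after pintool compound addition, following a 10-cycle baseline. Cells were inducible force-coupled HEK293 TREx D1, plated overnight at 30 C and loaded with no-wash calcium dye.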
D1 antagonist: Antagonist of Human D 1 Dopamine Receptor: qHTS | D(1A) dopamine receptor (Homo sapiens), P21728 | HEK293 TREx D1 cells, calcium flux, dopamine EC80; stronger effect = lower value | activity change, negative = inhibition, % at 10 µM | 3.2% of 360,000 active | AID 504652, 2011; in the data active means activity change below about -30%; further: on the % scale 0 is the no-effect control and ±100 the full control effect
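Allosteric or orthosteric antagonism assessed as attenuation of the calcium response to EC80 dopamine, added 180 s after compound, in induced HEK293 Trex D1 cells loaded with no-wash calcium dye.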
D1 PAM: Potentiators of Human D1 Dopamine Receptor: qHTS. D(1A) dopamine receptor (Homo sapiens), P21728. HEK293 TREx D1 cells, calcium flux, dopamine EC20 potentiation. potentiation, % at 10 µM. 0.036% of 360,000 active. AID 504651, 2011; in the data active means potentiation above about 30%; further: 0% is about no effect
D3 antag: qHTS of D3 Dopamine Receptor Antagonist: qHTS; 2.5% of 360,000 active; max response, negative = inhibition, %; D(3) dopamine receptor (Homo sapiens), P35462; AID 652054, 2013; D3R cells, DiscoveRx beta-arrestin luminescence, antagonist mode; stronger effect = lower value; in the data active means max response below about -50%; further: on the % scale 0 is the no-effect control and ±100 the full control effect
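Cells plated overnight at 1500 cells/well, then exposed to library compounds with dopamine controls for 90 minutes at 37 degrees C. DiscoveRx reagent added for 30–60 minutes at room temperature; luminescence read, quantitative HTS format.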
* hit, by the source's call.

Cc1cc(C)c(C(=O)N2CCCC(C(=O)c3cc(F)ccc3F)C2)o1 (stereo unspecified) was read as D3 ag 3, ERG Ets-DNA blk -11%, D1 ag 2, D1 antagonist -1, D1 PAM -2 and D3 antag 11.
For CCOC(=O)N1CCC(N2CCCC(C(=O)c3cc(F)ccc3OC)C2)CC1 (stereo unspecified) the results were D3 ag -19, ERG Ets-DNA blk 3%, D1 ag -1, D1 antagonist -13, D1 PAM -3 and D3 antag -68*.
Cc1cc(-c2ccc(C)c(S(=O)(=O)NCCCN3CCN(c4ccccc4)CC3)c2)on1 was read as D3 ag 0, ERG Ets-DNA blk -8%, D1 ag 10, D1 antagonist -77*, D1 PAM -19 and D3 antag inconclusive.
`COc1ccc(C2c3c(oc4ccccc4c3=O)C(=O)N2Cc2ccncc2)cc1` (stereo unspecified) gave D1 ag 1, D1 antagonist -7 and D1 PAM -9.
`CCc1nnc(NC(=O)CSc2nnc(Cc3ccccc3)n2-c2ccccc2)s1` gave D3 ag -3, ERG Ets-DNA blk -4%, D1 ag 3, D1 antagonist -13, D1 PAM -9 and D3 antag -26.
For N/C(=C\C(=O)c1cc(Cl)ccc1O)C(Cl)(Cl)Cl the results were D3 ag -8, ERG Ets-DNA blk -9%, D1 ag 3, D1 antagonist 1, D1 PAM 2 and D3 antag inconclusive.
`CCOc1ccc(NS(=O)(=O)c2ccc(C(=O)NCC(c3ccco3)N3CCCC3)cc2)cc1` (stereo unspecified) gave D3 ag -9, ERG Ets-DNA blk 8%, D1 ag 54*, D1 antagonist 32 and D3 antag -7.
Screening COc1cc(OC)cc(C(=O)Nc2ccc3nc(N4CCCCC4)cc(C)c3c2)c1 returned D3 ag 6, ERG Ets-DNA blk 1%, D1 ag -1, D1 antagonist -46* and D1 PAM 5.
`Cc1ccc(C(=O)NCC(c2cccnc2)N2CCc3ccccc3C2)cc1C` (stereo unspecified) gave D3 ag 3, ERG Ets-DNA blk -1%, D1 ag 3, D1 antagonist -31* and D1 PAM -3.
N#Cc1c(C(F)(F)F)cc(-c2ccco2)nc1SCc1ccccn1 was read as D3 ag -3, D1 ag 31*, D1 antagonist -24, D1 PAM -8 and D3 antag -9.
Screening O=C(C1=C[C@@H](c2ccc(Br)cc2)C[C@@H](OCc2ccc(CO)cc2)O1)N1CCN(Cc2ccc3c(c2)OCO3)CC1 returned D3 ag -13, ERG Ets-DNA blk 15%, D1 ag 6, D1 antagonist 15, D1 PAM 1 and D3 antag -63*.
Screening COc1ccc(/C=C\C(=O)NC2CC(=O)N(c3ccccc3)C2)cc1OC (stereo unspecified) returned D3 ag -8, ERG Ets-DNA blk 7%, D1 ag -4 and D1 PAM -4.
Screening Cc1nn(-c2cccc(Cl)c2)c2c1C(c1cccnc1)C(C#N)=C(N)O2 (stereo unspecified) returned D3 ag 3, ERG Ets-DNA blk 1%, D1 ag 7, D1 antagonist -36*, D1 PAM -1 and D3 antag -23.
For CNCc1c(OCc2ccccc2)ccc2ccccc12 the results were D3 ag -21, ERG Ets-DNA blk 6%, D1 ag 25, D1 antagonist -45*, D1 PAM -20 and D3 antag inconclusive.
Cc1cccc(N2CCN(S(=O)(=O)c3ccc(S(=O)(=O)N4CCCC4)cc3)CC2)c1C was read as D3 ag 0, ERG Ets-DNA blk -15%, D1 ag 3, D1 antagonist -2, D1 PAM 2 and D3 antag 3.
CN(Cc1ccccc1)C(=O)CSc1nc2ccccc2c(=O)n1Cc1ccco1 was read as D3 ag 3, D1 ag 4, D1 antagonist -5, D1 PAM -1 and D3 antag 23.
`CCc1nn(C(CC)C(=O)NCCCN2CC(C)CC(C)C2)c(=O)c2cc3oc(C)cc3n12` (stereo unspecified) gave D3 ag -22, ERG Ets-DNA blk 0%, D1 ag 2, D1 antagonist -1, D1 PAM -4 and D3 antag -57*.
For CCNc1ccc2noc3c2c1C(=O)c1ccccc1-3 the results were D3 ag 2, ERG Ets-DNA blk inconclusive, D1 ag 313*, D1 antagonist -44*, D1 PAM 3 and D3 antag 29.
CCC1CCCCN1C(=O)CSc1nc(-c2ccc(OC)c(OC)c2)cc(C(F)(F)F)n1 (stereo unspecified) was read as D3 ag 18, ERG Ets-DNA blk -5%, D1 ag 3, D1 antagonist 11 and D1 PAM -5.
Screening COc1ccc2c(CNCc3ccco3)c(C(=O)O)n(Cc3cccc(F)c3)c2c1 returned D3 ag 4, ERG Ets-DNA blk 5%, D1 ag 0, D1 antagonist -22 and D1 PAM -2.
COc1ccc(CN2CCC(C(=O)NC(c3ccc4c(c3)OCO4)c3ccccn3)CC2)cc1 (stereo unspecified) was read as D3 ag -13 and D3 antag 0.
For Cc1ccc([N+](=O)[O-])cc1NC(=O)CCCOc1ccccc1 the results were D3 ag -1, ERG Ets-DNA blk 0%, D1 ag 3, D1 antagonist -14, D1 PAM -4 and D3 antag -64*.
`O=C(CSc1ccc([N+](=O)[O-])cc1)c1ccccc1` gave D3 ag -9 and D3 antag -11.
Screening COc1cccc(-c2cc(C(=O)Nc3cccnc3)c3ccccc3n2)c1 returned D3 ag -2, ERG Ets-DNA blk 4%, D1 ag 1, D1 antagonist -12, D1 PAM 3 and D3 antag 7.
Cn1nc([N+](=O)[O-])c(C(C#N)c2ccccn2)c(Cl)c1=O (stereo unspecified) was read as D3 ag -3, ERG Ets-DNA blk inconclusive, D1 ag 2, D1 antagonist 15, D1 PAM 1 and D3 antag inconclusive.

Source: PubChem BioAssay (National Center for Advancing Translational Sciences (NCATS))
